# PubChem BioAssay (NCI)
# Values joined by “and” are separate entries in the source; they are usually repeats but may differ in a detail not shown here. Equal values may be shown once. About 83,000 compounds went through this panel and 20% of them were active in at least one assay; those are over-represented in the sample as a whole.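 Cell lines were cultured in 96-well plates, exposed to a single compound concentration, and assessed for percent growth 48 hours later.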 Active and inactive are the calls of the source. Rule for the calls: active = growth percent below 10; inactive = the rest.
# Assays:
# Test in all cases: NCI-60 one-dose screen, 48 h (100 = growth as untreated, 0 = no growth, -100 = all killed)
# Settings in all cases: 10 µM unless noted
# NCI-H23 lung = tested on: NCI-H23 lung
# NCI-H226 lung = tested on: NCI-H226 lung
# NCI-H322M lung = tested on: NCI-H322M lung
# HOP-62 NSCLC = tested on: HOP-62 NSCLC
# NCI-H460 lung = tested on: NCI-H460 lung
# HOP-92 NSCLC = tested on: HOP-92 NSCLC
# NCI-H522 lung = tested on: NCI-H522 lung
# A549/ATCC NSCLC = tested on: A549/ATCC NSCLC
# 786-0 renal = tested on: 786-0 renal
# COLO 205 colon = tested on: COLO 205 colon
# DU-145 prostate = tested on: DU-145 prostate
# K-562 leukemia = tested on: K-562 leukemia
# MALME-3M melanoma = tested on: MALME-3M melanoma
# MDA-MB-231 breast = tested on: MDA-MB-231 breast
# RXF 393 renal = tested on: RXF 393 renal
# SF-268 CNS = tested on: SF-268 CNS
# SF-295 CNS = tested on: SF-295 CNS
# SF-539 CNS = tested on: SF-539 CNS
# UACC-257 melanoma = tested on: UACC-257 melanoma
# M14 melanoma = tested on: M14 melanoma
Structure (SMILES),growth (NCI-H23 lung),growth (NCI-H226 lung),growth (NCI-H322M lung),growth (HOP-62 NSCLC),growth (NCI-H460 lung),growth (HOP-92 NSCLC),growth (NCI-H522 lung),growth (A549/ATCC NSCLC),growth (786-0 renal),growth (COLO 205 colon),growth (DU-145 prostate),growth (K-562 leukemia),growth (MALME-3M melanoma),growth (MDA-MB-231 breast),growth (RXF 393 renal),growth (SF-268 CNS),growth (SF-295 CNS),growth (SF-539 CNS),growth (UACC-257 melanoma),growth (M14 melanoma)
Cn1c(SSc2ccc(-c3cccnc3)n2C)ccc1-c1cccnc1,99.8% (inactive) and 111% (inactive),108% (inactive) and 105% (inactive),106% (inactive) and 95.5% (inactive),117% (inactive) and 118% (inactive),101% (inactive) and 65.9% (inactive),79% (inactive) and 101% (inactive),62% (inactive) and 81.9% (inactive),103% (inactive),120% (inactive) and 112% (inactive),116% (inactive) and 102% (inactive),115% (inactive) and 107% (inactive),75.9% (inactive) and 7.91% (active),102% (inactive) and 105% (inactive),91.4% (inactive) and 110% (inactive),105% (inactive) and 110% (inactive),82.1% (inactive) and 93.5% (inactive),77.9% (inactive) and 93.7% (inactive),116% (inactive) and 122% (inactive),86.1% (inactive) and 93.8% (inactive),101% (inactive) and 98.4% (inactive)
Cc1cc(O)c(C(C)C)cc1S(=O)(=O)O (tested in a mixture with another compound),87.6% (inactive) and 13% (inactive) and 102% (inactive),89% (inactive) and 43.4% (inactive) and 93.8% (inactive),90.7% (inactive) and 24.7% (inactive) and 93.4% (inactive),77.5% (inactive) and 33.1% (inactive) and 106% (inactive),99.1% (inactive) and 1.34% (active) and 108% (inactive),89.5% (inactive) and 6.59% (active) and 77.8% (inactive),88.5% (inactive) and -20.5% (active),90.1% (inactive) and 8.67% (active) and 102% (inactive),87.2% (inactive) and 13% (inactive) and 116% (inactive),124% (inactive) and -63.7% (active) and 103% (inactive),120% (inactive) and 5.68% (active) and 115% (inactive),111% (inactive) and 3.5% (active) and 104% (inactive),99.7% (inactive) and 47.1% (inactive) and 93.1% (inactive),107% (inactive) and 10.3% (inactive) and 90.1% (inactive),97.3% (inactive) and 8.53% (active) and 118% (inactive),101% (inactive) and 22% (inactive) and 109% (inactive),101% (inactive) and 77.7% (inactive),93.1% (inactive) and 4.98% (active) and 94.7% (inactive),92.6% (inactive) and 40.4% (inactive) and 94.9% (inactive),91.5% (inactive) and -39.1% (active) and 106% (inactive)
CCN(CC)CCCC(C)N(Cc1ccccc1)CC(O)c1ccc(Cl)cc1 (stereo not given),106% (inactive) and 101% (inactive),98.9% (inactive) and 110% (inactive),114% (inactive) and 98% (inactive),97.3% (inactive) and 92.8% (inactive),101% (inactive) and 116% (inactive),71.7% (inactive) and 95.2% (inactive),107% (inactive) and 89.8% (inactive),103% (inactive) and 96.7% (inactive),108% (inactive) and 96.8% (inactive),103% (inactive) and 111% (inactive),109% (inactive) and 106% (inactive),100% (inactive) and 106% (inactive),103% (inactive),114% (inactive) and 105% (inactive),101% (inactive) and 106% (inactive),102% (inactive) and 100% (inactive),103% (inactive) and 96% (inactive),111% (inactive) and 95.9% (inactive),102% (inactive) and 105% (inactive),109% (inactive) and 104% (inactive)
CC(=O)Nc1cc(S(=O)(=O)O)cc2cc(S(=O)(=O)O)c(N=Nc3ccccc3)c(O)c12,96.3% (inactive) and 101% (inactive),99.7% (inactive) and 105% (inactive),112% (inactive) and 91.9% (inactive),140% (inactive) and 98.6% (inactive),104% (inactive) and 103% (inactive),82% (inactive) and 102% (inactive),112% (inactive) and 82.3% (inactive),108% (inactive) and 97% (inactive),106% (inactive) and 103% (inactive),99.7% (inactive) and 109% (inactive),118% (inactive) and 114% (inactive),107% (inactive) and 84.6% (inactive),110% (inactive) and 99.4% (inactive),100% (inactive) and 104% (inactive),107% (inactive) and 113% (inactive),107% (inactive) and 100% (inactive),105% (inactive) and 110% (inactive),105% (inactive),115% (inactive) and 94.5% (inactive),103% (inactive) and 97.8% (inactive)
COC(=O)[C@H]1CCCN1C(=O)C1CCCN1C(=O)[C@@H](Cc1ccccc1)NC(=S)Nc1cc(C(F)(F)F)cc(C(F)(F)F)c1 (stereo not given in full),108% (inactive) and 96.5% (inactive),105% (inactive) and 87.6% (inactive),142% (inactive) and 88.4% (inactive),105% (inactive) and 97.9% (inactive),102% (inactive) and 94.5% (inactive),111% (inactive) and 84.9% (inactive),98.6% (inactive) and 78.1% (inactive),97.2% (inactive) and 71.4% (inactive),105% (inactive) and 99.2% (inactive),121% (inactive) and 91.4% (inactive),117% (inactive) and 91.4% (inactive),103% (inactive) and 65.2% (inactive),109% (inactive) and 98.8% (inactive),95.9% (inactive) and 75.4% (inactive),108% (inactive) and 84.8% (inactive),105% (inactive) and 86.9% (inactive),89.4% (inactive),102% (inactive) and 96.1% (inactive),108% (inactive) and 95.4% (inactive),113% (inactive) and 105% (inactive)
CC(CN=Cc1ccccc1O)N=Cc1ccccc1O (stereo not given),101% (inactive) and 102% (inactive),92.6% (inactive) and 91.4% (inactive),79.2% (inactive) and 113% (inactive),98.9% (inactive) and 104% (inactive),107% (inactive) and 100% (inactive),85.4% (inactive),75.7% (inactive) and 106% (inactive),107% (inactive) and 117% (inactive),104% (inactive) and 109% (inactive),98.5% (inactive),121% (inactive) and 105% (inactive),78.7% (inactive) and 88.2% (inactive),124% (inactive) and 110% (inactive),111% (inactive) and 104% (inactive),102% (inactive) and 91% (inactive),108% (inactive) and 91% (inactive),112% (inactive),94.9% (inactive) and 87.9% (inactive),87.7% (inactive) and 121% (inactive),106% (inactive) and 102% (inactive)
CCCCCN(CCCCC)CC(O)c1cc2c(c3ccccc13)CCCC2 (stereo not given),31.5% (inactive) and 40.8% (inactive),69.8% (inactive) and 53.2% (inactive),71.3% (inactive) and 38.5% (inactive),36.2% (inactive) and 75.6% (inactive),38.7% (inactive) and 25.8% (inactive),-14.4% (active),53% (inactive) and 50.1% (inactive),71.1% (inactive) and 59.9% (inactive),39.1% (inactive) and 27.2% (inactive),40.7% (inactive),75.5% (inactive) and 80.2% (inactive),23.5% (inactive) and 24.7% (inactive),65.4% (inactive) and 74.3% (inactive),8.63% (active) and 59.1% (inactive),26% (inactive) and 87.5% (inactive),86.7% (inactive) and 80% (inactive),55.5% (inactive),68.8% (inactive) and 52% (inactive),71.9% (inactive) and 71.5% (inactive),76.8% (inactive) and 72.4% (inactive)
